Assay [1] concerns MCC-13. As to the kind of experiment: qHTS assay to identify novel small-molecules to repurpose for Merkel cell carcinoma treatment (AID 1296009). Note: nearly all actives have a fitted effect of over 60% in size. Note: potency is the fitted concentration of half-maximal effect. To be noted: MCC and control cell lines, CellTiter-Glo viability, 72 h; series mostly up to 46 µM. In short, it runs like this: (§1)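 CellTiter-Glo luminescence after 72 hr compound exposure at 37 degree celsius gave cell viability. Libraries NPC and MIPE were run as 8- and 11-point dose responses; RLUs normalized to DMSO (negative) and no-cell (cytotoxicity) controls.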

Assay [2] concerns MKL-1. The assay is described as above. To be noted: MCC and control cell lines, CellTiter-Glo viability, 72 h; series mostly up to 46 µM. The essentials: as §1
Assay [3] deals with MKL-2. The description is as above. As to conditions: MCC and control cell lines, CellTiter-Glo viability, 72 h; series mostly up to 46 µM. In short, it runs like this: as §1
Assay [4] concerns NIH3T3. The assay is described as above. To be noted: MCC and control cell lines, CellTiter-Glo viability, 72 h; at 44.8 µM (top of the series) unless noted. The essentials: as §1
Assay [5] concerns UISO. The description is as above. To be noted: MCC and control cell lines, CellTiter-Glo viability, 72 h; series mostly up to 46 µM. The essentials: as §1
(In general: Cellular ATP, detected with luciferase, serves as a proxy for viable cell number.)

Assay [6] deals with WaGa. The assay is described as above. To be noted: MCC and control cell lines, CellTiter-Glo viability, 72 h; series mostly up to 46 µM. In short, it runs like this: as §1
The test system of assay [7] is C33A. Briefly: Primary qHTS to identify gynecologic anti-cancer compounds using libraries of approved drugs and bioactive compounds (AID 1345084). Note: nearly all actives have a fitted effect of over 55% in size. To be noted: Gynecologic cancer cell panel viability, ATPlite luminescence, 48 h; series mostly up to 57.5 µM. In short, it runs like this:
(§2)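 Cells, 1,000 per well, plated 16 h, then exposed 48 h at 37 C to compounds. Viability by ATPlite luminescence after 15 min at room temperature.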
For orientation: Quantitative high-throughput screening tests each substance at several concentrations.

Assay [8] relates to CAOV3. The assay is described as above. As to conditions: Gynecologic cancer cell panel viability, ATPlite luminescence, 48 h; series mostly up to 57.5 µM. The essentials:
as §2

The test system of assay [9] is MCC-26. Briefly: qHTS assay to identify novel small-molecules to repurpose for Merkel cell carcinoma treatment (AID 1296009). Note: nearly all actives have a fitted effect of over 60% in size. Note: potency is the fitted concentration of half-maximal effect. To be noted: MCC and control cell lines, CellTiter-Glo viability, 72 h; series mostly up to 46 µM. In short, it runs like this:
as §1

Records with an inconclusive call do not appear. A number with no mark means an inactive call. Activity calls are given as the source filed them. Calls come from the whole dose curve; as a rule, active = well fitted curve in the direction sought with a large enough effect; inconclusive = small, poorly fitted or top-dose-only effect, or another doubt; inactive = no such curve, though single readings can be large; an effect the other way counts as inactive or inconclusive.

Take `COc1ccc2c(c1)CCCC2=O`: the Potency result in assay [1], in assay [2], in assay [3], in assay [5], in [6] and in assay [7] was “inactive” throughout. Also, in assay [8], the Potency result was “inactive”. In addition, the compound was classed as inactive in assay [4].
Turning to `Nc1c2ccccc2nc2ccccc12`, the Potency in assay [1] is 18.8 µM (active); in assay [2], 3.35 µM (active).
Consider `CCCN(CCC)C(=O)C(CCC(=O)OCCCN1CCN(CCOC(=O)Cc2c(C)n(C(=O)c3ccc(Cl)cc3)c3ccc(OC)cc23)CC1)NC(=O)c1ccccc1` (stereo not drawn), for which the Potency entry in assay [1], in assay [9], in assay [2], in [5], in assay [7] and in assay [8] was “inactive” in each case.
Regarding `OCc1cccnc1`, the Potency entry in [1], in assay [2], in assay [3], in assay [5], in assay [6] and in [7] was “inactive” throughout. Also, in assay [8], the Potency entry is “inactive”. Moreover, the outcome in assay [4] was inactive.
Consider `CCCCCOc1ccccc1/C(=C\SC)n1ccnc1`, for which the Potency result in assay [1], in [9], in assay [7] and in assay [8] was “inactive” in each case. The Potency in assay [5] was 18.8 µM (active).
Turning to `Cc1ccc(/C=N/n2c(-c3ccccc3)csc2=S)cc1`, the Potency result in [1], in [9], in [2], in assay [7] and in assay [8] was “inactive” throughout.
`COC(=O)C1=C(C)NC(COC(N)=O)=C(C(=O)OC(C)C)C1c1cccc(Cl)c1Cl` (stereo not drawn): the Potency entry in assay [1], in assay [9], in assay [2], in assay [5], in assay [7] and in [8] was “inactive” in each case.
`C=CCNc1nc(NCC=C)nc(N2CCN(C(c3ccc(F)cc3)c3ccc(F)cc3)CC2)n1`: the Potency result in assay [1], in assay [9], in assay [2] and in [7] was “inactive” throughout.
In the case of `O=C(OCC(O)CO)c1ccccc1Nc1ccnc2c(C(F)(F)F)cccc12` (stereo not drawn), the Potency result in assay [1], in assay [9], in [5], in assay [6], in [7] and in assay [8] was “inactive” throughout.
Consider `CCCC(=O)O[C@]1(C(=O)CCl)[C@@H](C)C[C@H]2[C@@H]3CCC4=CC(=O)C=C[C@]4(C)[C@@]3(F)C(=O)C[C@@]21C`, for which the Potency entry in assay [1], in [9] and in assay [7] was “inactive” throughout.
Regarding `Nc1cccc2c(N)cccc12`, the Potency in [1] was 38.6 µM (active); in [2], 6.11 µM (active); in assay [3], 1.93 µM (active); in assay [5], 10.9 µM (active); in assay [6], 19.3 µM (active).
Regarding `O=C(O)c1ccccc1Nc1cc(Cl)ccc1C(=O)O`, the Potency result in [1], in [9], in [2], in assay [6], in [7] and in assay [8] was “inactive” in each case.
For the compound `CC[C@@]1(O)C(=O)OCc2c1cc1n(c2=O)Cc2c-1nc1ccccc1c2/C=N/OC(C)(C)C`, the Potency is 0.0841 µM (active) in assay [1]; 94.4 nM (active) in assay [9]; 0.0376 µM (active) in assay [3]; 0.168 µM (active) in [5]; 0.0266 µM (active) in assay [6].
With `CC(C)(Oc1ccc(Cl)cc1)C(=O)OCCCOC(=O)C(C)(C)Oc1ccc(Cl)cc1`, the Potency entry in assay [1], in [9], in assay [2], in assay [5], in assay [6] and in assay [7] was “inactive” each time. In addition, the Potency result in assay [8] was “inactive”.
With `CCN(CC)CC(=O)OCC(=O)[C@@]1(O)CC[C@H]2[C@@H]3CCC4=CC(=O)CC[C@]4(C)[C@H]3[C@@H](O)C[C@@]21C`, the Potency result in assay [1], in [2], in assay [3], in assay [5], in [6] and in [7] was “inactive” throughout. The Potency result in assay [8] is “inactive”. Moreover, in [4], the compound was classed as inactive.
Turning to `COCCc1ccccn1`, the Potency entry in assay [1], in [2], in [3], in assay [5], in assay [6] and in [7] was “inactive” each time. Besides, the Potency entry in assay [8] is “inactive”. The compound was classed as inactive in assay [4].
On to `OC1(c2ccccc2)CCNCC1`, for which the Potency entry in [1], in assay [2], in assay [3], in [5], in assay [6] and in [7] was “inactive” throughout. In addition, the Potency result in [8] is “inactive”. In addition, in [4], the compound was classed as inactive.
With `CC(C)(C)CC(=O)OCC(=O)[C@@]1(O)CC[C@H]2[C@@H]3CCC4=CC(=O)C=C[C@]4(C)[C@H]3[C@@H](O)C[C@@]21C`, the Potency entry in assay [1], in assay [9], in assay [2], in [5], in assay [6] and in [7] was “inactive” in each case. Moreover, the Potency entry in [8] was “inactive”.
Regarding `Cc1nc2n(c(=O)c1CCN1CCC(C(=O)c3ccc(F)cc3)CC1)CCS2`, the Potency result in [1], in assay [9], in [2], in assay [5], in assay [7] and in assay [8] was “inactive” each time.
Consider `CCOC(=O)Cn1cccc1-c1nc(-c2ccc(OC)cc2)c(-c2ccc(OC)cc2)s1`, for which the Potency entry in [1], in assay [9], in assay [5], in assay [6], in assay [7] and in assay [8] was “inactive” in each case. Further, in [4], the call was inactive.
For the compound `CCCC(=O)c1cc(O)c(O)cc1O`, the Potency entry in [1], in assay [9], in assay [7] and in [8] was “inactive” each time. The Potency in assay [3] was 27.3 µM (active).
As for `O=C(c1cc(O)c(O)c(O)c1)c1ccc(O)c(O)c1O`, the Potency result in assay [1], in [9], in assay [5], in assay [7] and in assay [8] was “inactive” each time.
For the compound `COc1cc(S(N)(=O)=O)cc(C(=O)O)c1OC`, the Potency result in assay [1], in assay [2], in assay [3], in assay [5], in [6] and in [7] was “inactive” in each case. Moreover, the Potency result in assay [8] was “inactive”. For the same compound, in [4], the compound was classed as inactive.

For the origin of these results see PubChem BioAssay (NCATS).
